PubChem BioAssay AID1053188 (Broad Institute, 2014)
“And” between values parts separate entries of the source, which are not always exact repeats. Equal entries are not always repeated. The campaign covered roughly 83,000 compounds. About 780 (0.94%) were called active.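 How the source made its calls: active means mean inhibition of at least 50% with a set share of replicates also reaching that level; inconclusive means no clear call, values can overlap the other calls; inactive means the rest.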 Shown is part of a subset that was picked to be rich in actives. Some compounds were tested as several samples or in several runs, with calls that do not always agree.

Test: CD40 pathway blockade in BL2 B cells – cell-based, luciferase reporter, single point, primary screen (AID 1053188);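 further: 0% = neutral control wells and 100% = IKK inhibitor VII at 50 µM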
Conditions: BL2 NF-kB luciferase reporter, CD40L-induced, 4 h, stronger effect = higher value; at 10 µM unless noted

Compound | inhibition
Cc1nc2cc3c(cc2s1)OCO3 | 3.54% (inactive)
C/C=C/c1ccc(OCC(O)CN2CCCCCCC2)c(OC)c1 (stereo not drawn) | 0.219% (inactive)
Oc1c(Cl)cc(Cl)c(Cl)c1Cc1c(O)c(Cl)cc(Cl)c1Cl | 90.9% (active)
Cc1ccc(/C([O-])=C(/C(=S)NCc2ccco2)[n+]2ccccc2)cc1[N+](=O)[O-] | 4.58% (inactive)
O=C(Nc1ncccc1O)c1ccc(S(=O)(=O)N2CCCC2)cc1 | -13.1% (inactive)
COc1cccc(NC(=O)COC(=O)c2ccc3ccccc3n2)c1 | -7.67% (inactive)
COC(=O)C1=C(N)Oc2c(oc(CO)cc2=O)C1c1c(F)cccc1Cl (stereo not drawn) | 1.5% (inactive)
c1ccc(C(=NNc2nc3ccccc3s2)c2ccccn2)cc1 | 72.5% (active)
Cc1noc(C)c1S(=O)(=O)Nc1ccc2c(c1)C(=O)N([C@@H](C)CO)C[C@@H](C)[C@H](CN(C)C(=O)Nc1cccc3ccccc13)OCCCC[C@H](C)O2 | 8.4% [at 25 µM] (inactive)
CSCCC(NC(=O)c1ccco1)C(=O)NCCc1ccc(F)cc1 (stereo not drawn) | 0.567% (inactive)
N#C[C@H]1N[C@H](CO)[C@@H]1c1ccc(C#Cc2ccccc2F)cc1 | -56.4% [at 25 µM] (inactive)
COc1ccccc1C(=O)NC(CCSC)C(=O)N1CCN(C(C)=O)CC1 (stereo not drawn) | 7.42% (inactive)
CC(OC(=O)CNC(=O)c1ccc(Cl)c([N+](=O)[O-])c1)C(=O)NCc1ccco1 (stereo not drawn) | 21.2% (inactive)
C/C=C/c1cccc(-c2nc(C(=O)NCCN3CCCC3)cc3c2[C@@H](CCO)N([S@](=O)C(C)(C)C)C3)c1 | -2.95% (inactive)
N#C[C@@H]1[C@H](c2ccc(C#Cc3cccc(F)c3)cc2)[C@@H](CO)N1C(=O)C1CCCC1 | 60.3% (active)
CC1Cc2ccccc2N1S(=O)(=O)c1cccc(C(=O)NCC(c2ccco2)N2CCCC2)c1 (stereo not drawn) | 8.41% (inactive)
O=C(CCCCCCCC(=O)N1CCCCC1)N1CCCCC1 | -9.37% (inactive)
CN1C(=O)c2cc(NS(=O)(=O)CC(F)(F)F)ccc2OC[C@H]2O[C@@H](CC(=O)NCc3ccc(Cl)c(Cl)c3)CC[C@@H]21 | -2.48% [at 25 µM] (inactive)
CCC(C)N(C(=O)COC(=O)c1nc(Cl)ccc1Cl)C1CCS(=O)(=O)C1 (stereo not drawn) | 3.49% (inactive)
Cc1cc(C(=O)COC(=O)CNC(=O)c2ccc(F)cc2)c(C)n1Cc1ccco1 | 29.3% (inactive)
O=C(c1cc(-c2ccco2)nc2ccccc12)N(Cc1nnc(-c2ccc(Cl)cc2)o1)C1CC1 | 50.6% (active)
COc1ccc(CNC(=O)CN2CCC(n3nnc4cc(F)ccc43)CC2)cc1 | -0.322% (inactive)
COCC(=O)N1CC2(CN(S(C)(=O)=O)C2)c2c(n(C)c3cc(OC)ccc23)[C@@H]1CO | 2.58% [at 25 µM] (inactive)
Cc1ccc(NC(=O)c2ccco2)cc1 | -36.5% (inactive)
c1c2c(cc3sc(N4CCCCC4)nc13)OCCO2 | 99.7% (active)
Cc1cccc(-n2c(=O)c3c(C)c(C)sc3n(CC(N)=O)c2=O)c1 | 0.549% (inactive)

Compound | inhibition
O=C(Nc1ccc(N2CCOCC2)cc1)c1cccc(S(=O)(=O)N2CCOCC2)c1 | 14.5% (inactive)
N#C[C@@H]1N[C@@H](CO)[C@@H]1c1ccc(C#Cc2ccccc2F)cc1 | -72.6% [at 25 µM] (active)
O=C(NC1CC1)c1ccc(-c2ccccc2)cc1 | -88.4% (inactive)
CC(C)N(C(=O)CN1CCN(S(=O)(=O)c2ccc(Br)s2)CC1)C(C)C | 3.09% (inactive)
COc1ccccc1CNC(=O)COC(=O)CNS(=O)(=O)c1ccc(NC(C)=O)cc1 | 5.75% (inactive)
CN(Cc1ccc2nsnc2c1)Cc1nc(Cc2cccc(F)c2)no1 | 3.82% (inactive)
O=C(CCC(=O)c1cccs1)NC1CCCCCC1 | -60% (inactive)
COCCCN(C(=O)CSCc1ccc(C)cc1)c1c(N)n(Cc2ccccc2)c(=O)[nH]c1=O | 10% (inactive)
Cc1ccc(-c2ccccc2[C@H]2[C@@H](C#N)N(c3ncc(-c4ccccc4)s3)[C@@H]2CO)cc1 | 50.1% [at 25 µM] (active)
O=C(NCC1CCCO1)c1cc2c(s1)CCCC2 (stereo not drawn) | -65.3% (inactive)
O=C(Oc1ccc(-c2nc(-c3ccccn3)no2)cc1)c1ccccc1 | 49.6% (active)
O=C(C1CCOCC1)N1CC(=O)N2[C@H](CO)[C@@H](c3ccc(C#CC4CCCC4)cc3)[C@H]2C1 | -2.24% (inactive)
COc1ccc(NS(=O)(=O)c2ccc(N3CCOCC3)c(NC(=O)/C=C/C(=O)O)c2)cc1 | 2.43% (inactive)
Cc1cccc(-c2ccc(C3[C@@H]4CN(C(=O)Nc5ccc(C(F)(F)F)cc5)C[C@H]3N4)cc2)c1 (stereo partly drawn) | 55.5% (active)
COc1ccc2c(c1)c(=Cc1ccc(N(C)C)cc1)c1cc(-c3ccccc3)[n+](C)n12 | 104% (active)
COc1ccc(CN2CCC(c3nc4ccc(Cl)cc4[nH]3)CC2)cc1 | 7.72% (inactive)
Cc1ccc(S(=O)(=O)Nc2ccc3c(c2)C(=O)N([C@@H](C)CO)C[C@@H](C)[C@H](CN(C)C(=O)Nc2cccc4ccccc24)OCCCC[C@H](C)O3)cc1 | 9.18% (inactive)
CCN1CCN(c2ccc(S(=O)(=O)N3CCCCC3)cc2NC(=O)c2cccc(NC(C)=O)c2)CC1 | 1.54% (inactive)
CC(C)N(Cc1nnc(-c2ccc(Cl)cc2)o1)C(=O)C1=COCCO1 | 3.68% (inactive)
N#C[C@@H]1[C@@H](c2ccc(C#Cc3cccc(F)c3)cc2)[C@H](CO)N1C(=O)C1CCOCC1 | -15.7% [at 25 µM] (inactive)
COc1ccc2c(c1)c1ncn(Cc3ccccn3)c(=O)c1n2C | 56.2% (active)
COc1ccc(NC(=O)N2CCCC(c3nc(-c4ccc(F)cc4)no3)C2)cc1 (stereo not drawn) | -2.8% (inactive)
CS(=O)(=O)N1C[C@@H]2C(c3ccccc3)[C@H](C1)N2CC(F)(F)F (stereo partly drawn) | 8.84% (inactive) and 23.5% (inactive)
CCCN(CC(=O)Nc1ccccc1C)C(=O)c1ccc(OCC(=O)N2CCOCC2)c(OCC)c1 | 23.3% (active)
CCOC(=O)C(CC)/C(C)=N\NC(=O)c1cccc(C)c1 (stereo not drawn) | -2.97% (inactive)
O=C(NC1=CC(=O)c2ccccc2C1=O)c1ccccc1 | 97.7% (active)

Compound | inhibition
Cc1cc(C)c2nc(N3CCC(C(=O)NCCN4CCOCC4)CC3)sc2c1 | -16.5% (inactive)
COc1ccccc1C(=O)NC(=O)COC(=O)C1CC1 | -63% (inactive)
O=C(Nc1cccc(-c2cscn2)c1)C1CCN(Cc2ccsc2)CC1 | -0.734% (inactive)
Cc1cccc(CN2CCN(Cc3cnn(-c4ccccc4F)c3)CC2CCO)n1 (stereo not drawn) | -1.95% (inactive)
CCc1ccc(C(=O)C(C)OC(=O)CN2C(=O)NC3(CCCC3)C2=O)cc1 (stereo not drawn) | -8.47% (inactive)
O=C(NCC1CCCO1)c1ccc(S(=O)(=O)Nc2ccc(F)cc2)cc1 (stereo not drawn) | 7.17% (inactive)
Cc1ccc(S(=O)(=O)N2CCN(C(=O)Cc3sc(C)nc3-c3ccc(F)cc3)CC2)c(C)c1 | -8.23% (inactive)
Cc1ccc(S(=O)(=O)NCCC(=O)NCc2ccc(Cl)cc2)cc1C | 0.373% (inactive)
CC(C)NC(=O)N(C)C[C@H]1OCc2ccccc2-c2c(n(C)c3ccccc23)C(=O)N([C@H](C)CO)C[C@@H]1C | -3.58% (inactive)
CC(NC(=O)c1ccccc1)C(=O)Nc1ccccc1 (stereo not drawn) | 3.04% (inactive)
CN1CCC(N(C)C(=O)c2ccc(Cl)c(S(=O)(=O)Nc3ccc(Cl)cc3)c2)CC1 | -2.41% (inactive)
Cc1ccc2c(c1)c1ncn(CCC3=CCCCC3)c(=O)c1n2C | -13.8% (inactive)
O=C(Nc1nnc(Cc2ccccc2)s1)c1cnccn1 | -14% (inactive)
Fc1ccc(-c2ccc(NCCN3CCOCC3)nn2)cc1 | -11.3% (inactive)
N#C[C@H]1[C@H](c2ccc(C#Cc3ccc(F)cc3)cc2)[C@@H](CO)N1C(=O)C1CCCC1 | 58.9% (active)
COc1ccc2ccccc2c1CNc1nnnn1C | -1.14% (inactive)
O=C(COc1ccccc1)Nc1ccc(C(=O)N2CCCC2)cc1 | -10.1% (inactive)
C/C=C/c1ccc(C2[C@H]3CNC[C@@H]2N3Cc2cccc(OC)c2)cc1 (stereo partly drawn) | -2.62% (inactive) and -20.4% (active)
O=C(CSc1nnc(-c2ccc([N+](=O)[O-])cc2)o1)Nc1ccccn1 | -47.6% (inactive)
Cn1cnc(S(=O)(=O)N2C[C@@H]3N[C@H](C2)C3c2ccc(-c3ccccc3F)cc2)c1 (stereo partly drawn) | 52.9% [at 25 µM] (active) and 10.8% [at 25 µM] (inactive)
Cc1ccnc(Nc2nc3ccccc3s2)n1 | -62.3% (inactive)
CC(C)c1nc(-c2ccccn2)no1 | -17.2% (inactive)
Cn1c(-c2ccco2)nc2cc3ccccc3cc21 | 50.6% (active)
N#C[C@@H]1[C@H](c2ccccc2-c2ccccc2)[C@H](CO)N1c1ncc(-c2ccccc2)s1 | -4.27% [at 25 µM] (inactive)
CN(c1nc2ccccc2n2c(-c3ccco3)nnc12)S(=O)(=O)c1ccccc1 | 1.82% (inactive)
CC1(C(=O)O)CCCN(C(=O)/C=C/c2ccccc2)C1 (stereo not drawn) | 4.26% (inactive)

Compound | inhibition
COc1cccc(NC(=O)CN(C)CC(=O)Nc2ccc3c(c2)CCC3)c1 | 8.15% (inactive)
C/C=C/c1ccc(C2[C@H]3CNC[C@@H]2N3Cc2cccc(F)c2)cc1 (stereo partly drawn) | 0.374% (inactive) and -2.51% (inactive)
O=C1COc2c1ccc(O)c2O | 12.2% (inactive)
OCCN1CCN(CCO)C1=S | 4.32% (inactive)
CN(C)CCNC(=O)Nc1cccc(Cl)c1Cl | 7.22% (inactive)
Cc1cccn2c(CNCC(C)Oc3cccnc3)c(C(=O)N3CCOCC3)nc12 (stereo not drawn) | 9.25% (inactive)
O=C(NNC(=O)C1CCN(c2ncccn2)CC1)c1ccccc1 | 16.9% (inactive)
N#C[C@@H]1[C@H](c2ccc(C#Cc3ccccc3F)cc2)[C@H](CO)N1C(=O)C1CCCCC1 | 6.32% (inactive)
O=[N+]([O-])c1cccc(C2=NCCS2)c1 | 9.1% (inactive)
CC(=O)c1c(C)[nH]c(C(=O)OCC(=O)Nc2c(C)n(C)n(-c3ccccc3)c2=O)c1C | 6.04% (inactive)
CC1CCCN(C(=O)c2cc(-c3ccco3)nc3ccccc23)C1 (stereo not drawn) | -1.36% (inactive)
CCNC(=O)C1(C)CCCN1C(=O)c1ccc(N(C)C)cc1 (stereo not drawn) | -1.06% (inactive)
COc1ccc2c(C)cc(SCC(=O)NCC3CCCO3)nc2c1 (stereo not drawn) | 1.77% (inactive)
O=C(C1CCCCC1)N1C[C@@H]2N[C@H](C1)C2c1ccc(-c2cccc(F)c2)cc1 (stereo partly drawn) | 26.1% (inactive) and -22.9% (inactive)
Cc1ccc2cccc([N+](=O)[O-])c2n1 | -0.702% (inactive)
CCc1noc(C)c1C(=O)N1CCN(S(=O)(=O)c2cccc(C(F)(F)F)c2)CC1 | 1.62% (inactive)
O=C([C@@H]1[C@@H](CO)[C@@H]2Cn3c(ccc(C4=CCCCC4)c3=O)[C@H]1N2Cc1nccs1)N1CCCCC1 | -4.97% [at 25 µM] (inactive)
CCc1nnc(NC(=O)c2cccc(S(=O)(=O)N(C)c3ccc(OC)cc3)c2)s1 | 2.59% (inactive)
Cn1cnc(S(=O)(=O)N2C[C@@H]3N[C@H](C2)C3c2ccc(/C=C/c3ccccc3)cc2)c1 (stereo partly drawn) | -5.55% (inactive) and 3.57% (inactive)
N#C[C@@H]1[C@@H](c2ccc(C#Cc3cccc(F)c3)cc2)[C@@H](CO)N1C(=O)C1CCC1 | -11.1% (inactive)
CCOc1ccc(C(=O)CCN2CCOCC2)cc1 | 3.31% (inactive)
CC(C)NC(=O)N(C)C[C@H]1Oc2ccc(NS(C)(=O)=O)cc2C(=O)N(C)C[C@@H]1C | 0.384% (inactive)
O=C(COC(=O)c1ccccn1)NNC(=O)c1ccc([N+](=O)[O-])cc1 | 0.903% (inactive)
O=C(Nc1ccc([N+](=O)[O-])cc1)OCCc1ccccn1 | -49.3% (inactive)
COc1ccc(C(=O)COC(=O)c2nn(C)c(=O)c3ccccc23)c(OC)c1 | 4.47% (inactive)
